High-throughput results as filed in PubChem BioAssay.
KB-V1 MDR tox: kills drug-selected multidrug resistant KB-V1 cells; KB-V1 MDR cells viability, CellTiter-Glo, 72 h; AID 1347076; 400,000 tested, 3.4% active; Potency, µM (series often up to 46.1 µM), actives largely listed as cytotoxic; note: nearly all actives have a fitted effect of over 60% in size
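In this primary screen, KB-V1 cells overexpressing P-gp are incubated with library compounds (lowest to highest concentration) for 72 h at 37 degrees C before a luminescent ATP viability read.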
SW480 rereplic: inducers of DNA re-replication in SW480 colon cancer cells. AID 624297. Potency, µM (titrated, usually from 46.1 µM), usual class: activators. SW480 DNA re-replication, Hoechst DNA content imaging, 48 h. 340,000 tested, 1.8% active; note: nearly all actives have a fitted effect of over 55% in size
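Readout is total intensity of Hoechst-stained nuclei, excited at 405 nm and collected at 500-530 nm. Compound treatment lasted 48 hr at 37 C in 5% CO2 before staining.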
MCF10A rerep: induces DNA re-replication in MCF 10a normal breast cells. Potency, µM (titrated, usually from 46.1 µM), actives largely listed as activators. 350,000 tested, 2.9% active. MCF 10A DNA re-replication, Hoechst nuclear intensity, 48 h; note: nearly all actives have a fitted effect of over 50% in size
IL1B secr inh: inflammasome signaling inhibition, IL-1 beta readout; THP-1 LPS/ATP IL-1B secretion, AlphaLISA, 16 h; hits give low values; activity change, % at 57.5 µM; 360,000 tested, 4.7% active; AID 743279; in the data active = activity change below about -50%; inconclusive = mostly about -30% to -49%
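THP-1 cells pretreated 1 hr with compounds (up to 57.5 uM final), then stimulated with LPS (250 ng/mL final) plus ATP (1.25 mM final); secreted IL-1B measured by AlphaLISA after 16 hr, decreased signal indicating inhibition.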
KB-3-1 tox: kills parental KB-3-1 adenocarcinoma cells. KB-3-1 viability, CellTiter-Glo ATP luminescence, 72 h. Potency, µM (highest dose often 46.1 µM), hits mostly cytotoxic. 400,000 tested, 1.4% active; note: nearly all actives have a fitted effect of over 60% in size
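Cytotoxicity measured as CellTiter-Glo luminescence after 72 h at 37 C. Compound titrations were pinned onto drug-naive KB-3-1 parental adenocarcinoma cells grown in DMEM with 10% FBS, and normalized data fitted to concentration-response curves.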
Large screens that a line does not name were inactive. Compounds with a hit are over-represented: about 9.9% of the library has one in this group of screens. Unless noted, calls come from the whole dose curve; as a rule, active = well fitted curve in the direction sought with a large enough effect; inconclusive = small, poorly fitted or top-dose-only effect, or another doubt; inactive = no such curve, though single readings can be large; an effect the other way counts as inactive or inconclusive.

COc1cc(C#Cc2c(-c3cncn3C)n(C)c3ccc(-c4cc(OC)c(OC)c(OC)c4)cc23)cc(OC)c1	KB-V1 MDR tox inconclusive, SW480 rereplic inconclusive, IL1B secr inh -76, KB-3-1 tox 12µM
C#CCOCCOCCOCCNc1nc(N2CCOCC2)nc(N2CCN(C(=O)CCCCCCCCCCNC(=O)[C@@H](CCSC)n3cc(CCO)nn3)CC2)n1	IL1B secr inh inconclusive
Cc1ccc(NC(=O)CCl)cc1S(=O)(=O)N1CCCCCC1	KB-V1 MDR tox inconclusive, SW480 rereplic inconclusive, MCF10A rerep inconclusive, IL1B secr inh -87, KB-3-1 tox inconclusive
Cc1ccc2cccc(OCc3cccc([N+](=O)[O-])c3)c2n1	IL1B secr inh -51
Cc1ccc(C(C)C)c(OCC(=O)NCC(c2cccs2)N2CCOCC2)c1 (centres undefined)	KB-V1 MDR tox inconclusive, MCF10A rerep inconclusive, IL1B secr inh inconclusive
O=c1c2ccc(Cl)cc2[nH]c(=S)n1Cc1cccnc1	KB-V1 MDR tox 18.4µM
O=C(NC(=S)NN1CCCCC1c1cccnc1)c1ccc(Br)cc1 (centres undefined)	IL1B secr inh -55
Cc1[nH]c2ccccc2c1C(=O)C(=O)NCc1ccncc1	none
CCOc1ccc(S(=O)(=O)N(C(=O)c2ccco2)c2cc3sc(=O)oc3c3ccccc23)cc1	KB-V1 MDR tox inconclusive, MCF10A rerep inconclusive, IL1B secr inh -95
CCOC(=O)CSc1nc2c(sc(=S)n2-c2ccccc2OC)c(=O)n1Cc1ccco1	KB-V1 MDR tox 9.2µM
CC1CCN(S(=O)(=O)c2cccc(C(=O)O)c2)CC1	none
CCCC1(c2ccccc2)NC(=O)N(CC(=O)c2[nH]c(C)c(C(=O)OCC)c2C)C1=O (centres undefined)	KB-V1 MDR tox 23µM, KB-3-1 tox inconclusive
O=C(CSc1nc2ccccc2c(=O)[nH]1)c1ccc(O)c(O)c1	KB-V1 MDR tox 18µM, KB-3-1 tox inconclusive
Cc1nc(-n2[nH]c3c(c2=O)CCCC3)[nH]c(=O)c1Cc1ccccc1	KB-V1 MDR tox 2.6µM, SW480 rereplic 9.2µM, MCF10A rerep 21µM, IL1B secr inh -106, KB-3-1 tox inconclusive
Cc1ccc(SCC(=O)OCc2csc(CC(=O)Nc3ccccc3C)n2)cc1C	KB-V1 MDR tox inconclusive, MCF10A rerep inconclusive
O=C(COc1cc2oc(=O)c3c(c2cc1Cl)CCC3)Nc1ccccn1	none
CCC(C)(C)c1ccc(Oc2ccc(N)cc2)cc1	MCF10A rerep 15µM
CCc1ccccc1-n1c(N)c(C(=O)OC)c2nc3ccccc3nc21	none (no result: SW480 rereplic, MCF10A rerep, IL1B secr inh)
OCCN1CCN(CC/C=C2/c3ccccc3Sc3ccc(Cl)cc32)CC1	MCF10A rerep 4.61µM, IL1B secr inh inconclusive
N#CC1(NC(=O)CSc2nc3ccccc3s2)CCCCC1	KB-V1 MDR tox 16.4µM
Cc1ccc(C(=O)NCCOc2cccc(C)c2)cc1	none
COc1ccc(S(=O)(=O)N2CCOCC2)cc1NC(=O)c1ccc(OC(F)F)cc1	none
CCC(CC)C(=O)N(C)c1c(C)nc2c(OCCC3CCCCC3)cccn12	IL1B secr inh inconclusive (no result: SW480 rereplic, MCF10A rerep)
O=c1[nH]cnc2sc(-c3ccccc3)cc12	none
C[C@@H](C(=O)NCc1ccccc1)[C@@H]1C[C@@]1(C)[C@@H](NC(=O)OCc1ccccc1)c1ccccc1	IL1B secr inh -56.6, KB-3-1 tox inconclusive
COc1ccc(OC)c(NS(=O)(=O)c2ccc(NC(=O)C3COc4ccccc4O3)cc2)c1 (centres undefined)	KB-V1 MDR tox inconclusive, MCF10A rerep inconclusive, IL1B secr inh -68.3
O=C(CN1CCN(S(=O)(=O)c2ccc(F)cc2)CC1)Nc1cccc(C(F)(F)F)c1	KB-V1 MDR tox inconclusive, IL1B secr inh -69
C[C@@H]1C(=O)N(c2ccccc2)[C@@H]1c1ccncc1	none
COc1ccc(C(C)NC(=O)c2ccc([N+](=O)[O-])cc2)cc1OC (centres undefined)	KB-V1 MDR tox 21µM
CC(=O)Nc1ccc(OS(=O)(=O)c2ccc([N+](=O)[O-])cc2)cc1	none
CCC(C)(C)n1nnnc1CN(Cc1cccs1)Cc1cc2cc(OC)ccc2[nH]c1=O	MCF10A rerep inconclusive
Clc1ccccc1Nc1nnc(-c2ccncc2)s1	KB-V1 MDR tox 9.2µM, IL1B secr inh -76, KB-3-1 tox inconclusive
COC(=O)c1sc2nc(N3CCCCC3)c3c(c2c1N)CCCC3	MCF10A rerep 7.08µM
O=C(Nc1ccccc1)c1cn(CCBr)cn1	IL1B secr inh inconclusive
COc1ccccc1N1CCN(S(=O)(=O)c2c(C(=O)N3CCOCC3)c(C)n(C)c2C)CC1	MCF10A rerep inconclusive
O=C1/C(=C/Nc2ccc3c(c2)OCO3)CCc2ccccc21	KB-V1 MDR tox 23.1µM, SW480 rereplic inconclusive, MCF10A rerep inconclusive, KB-3-1 tox inconclusive
COc1cc(C2C(C#N)=C(N)N(c3cccnc3)C3=C2C(=O)CCC3)ccc1O (centres undefined)	IL1B secr inh -59
COc1cc(C2=CCN(C(C)=O)CC2)ccc1OC(C)=O	none (no result: IL1B secr inh)
O=C(c1ccc(N2C(=O)CCC2=O)cc1)N1CCCSC1=Nc1ccccc1	KB-3-1 tox inconclusive (no result: SW480 rereplic, MCF10A rerep)
Cc1ccccc1N=Cc1cc2c(cc1O)OC(N)=C(C#N)C2c1ccccc1 (centres undefined)	KB-V1 MDR tox inconclusive, SW480 rereplic inconclusive, MCF10A rerep 18.4µM
O=C(NNC1=Nc2ccccc2SC1)c1ccc(F)cc1	KB-3-1 tox inconclusive
COc1ccccc1NC(=O)C(=O)NCC(c1ccc2c(c1)OCO2)N1CCOCC1 (centres undefined)	none (no result: SW480 rereplic, MCF10A rerep, IL1B secr inh)
CCCCn1nnnc1C(c1cc2ccccc2o1)N1CCN(c2c(C)cccc2C)CC1 (centres undefined)	KB-3-1 tox inconclusive (no result: SW480 rereplic, MCF10A rerep)
c1ccc2c(c1)CCN(c1ncnc3c1[nH]c1ccccc13)C2	KB-V1 MDR tox 9.2µM, SW480 rereplic inconclusive, MCF10A rerep inconclusive, IL1B secr inh -84
O=C(Cc1ccc(OCCC2CCCCC2)cc1)NO	none (no result: SW480 rereplic, MCF10A rerep, IL1B secr inh)
Nc1c(C(=O)NC2CCCC2)c2nc3ccccc3nc2n1/N=C/c1ccco1	SW480 rereplic 1.46µM, MCF10A rerep inconclusive
O=C(OCc1ccccc1)N1CCN(C(c2ccnc3ccccc23)c2nnnn2-c2ccc3c(c2)OCCO3)CC1 (centres undefined)	KB-V1 MDR tox inconclusive, IL1B secr inh inconclusive, KB-3-1 tox 23µM (no result: SW480 rereplic, MCF10A rerep)
COc1ccccc1/C=N/Nc1cc(N(C)C)nc(N(C)C)n1	SW480 rereplic inconclusive, MCF10A rerep inconclusive, IL1B secr inh -153.0
NS(=O)(=O)c1ccc(SCc2ccccc2)nc1	IL1B secr inh inconclusive
COc1ccc(C2NC(=S)NC3=C2CCc2cc(OC)ccc23)cc1 (centres undefined)	SW480 rereplic inconclusive
CCCCOc1ccccc1NC(=O)CC1Sc2ccccc2NC1=O (centres undefined)	none (no result: SW480 rereplic, MCF10A rerep, IL1B secr inh)
CCCCCCSc1nc(O)c(C2OC(=O)c3c2ccc(OC)c3OC)c(=O)n1-c1ccccc1 (centres undefined)	MCF10A rerep inconclusive
Cc1ccc(NC(=O)COc2ccc(N(C)C(=O)C(C)(C)C)cc2)cc1S(=O)(=O)N1CCCCC1	KB-V1 MDR tox 18µM, KB-3-1 tox 16µM
COc1cc(CNCCc2c[nH]c3ccccc23)ccc1OCc1ccc(F)cc1	KB-V1 MDR tox 5.2µM, SW480 rereplic inconclusive, MCF10A rerep inconclusive, IL1B secr inh -103
